The whole screen tested about 2,100 compounds, of which about 760 (36%) were called active.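 The calls were made as follows: active = thallium-flux fluorescence traces judged by eye to show enhanced or reduced glutamate response, manual score 1 or -1, so both directions (some results past the limit were not filed as active); inactive = the rest, including fluorescent or raised-baseline compounds.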 A selection follows.

A short description of the test: non-GIRK thallium flux modulation in mGlu8 cells, confirmation, counter-screen for GIRK activator project, cell-based, HEK-293 rmGlu8, no GIRK (AID 623868).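 Also: extra codes mark interference with 3 for fluorescent and 4 for baseline rise.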 Conditions: thallium flux fluorescence, at 10 µM, actives lie on both sides, codes: 1 enhancer, -1 blocker, 0 none, thallium stimulus containing EC20 glutamate. Background: The purpose of a counterscreen is to sort out artefacts and off-target activity.
`O=C(C1CCCN1S(=O)(=O)c1cccc2cccnc12)N1CCc2ccccc21` (stereo not given): the manual score was 0 (inactive).

For `CCC(C)NC(=O)c1ccccc1NC(=O)Nc1ccccc1` (stereo not given), the manual score is 0.5 (inactive).

Consider `CSc1ccccc1NC(=O)Nc1ccc(Cl)cc1`, for which the manual score was 0 (inactive).

Turning to `O=C(Nc1nnc(-c2ccc(Cl)cc2)o1)C1=COCCO1`, the manual score was 0.5 (inactive).

On to `O=C(NNc1nc2ccccc2nc1C(F)(F)F)c1ccccc1`, for which the manual score is 1 (active).

On to `CCOC(=O)c1c(C)[nH]c(C(=O)COC(=O)CNC(=O)c2ccc(Cl)cc2)c1C`, for which the manual score is 0 (inactive).

Consider `O=C(CSCc1ccccc1)N=Nc1c(O)[nH]c2ccccc12`, for which the manual score was 1 (active).

For the molecule `Cc1cccc(C(=O)NC(=S)NNC(=O)c2cccs2)c1`, the manual score was 1 (active).

As to `O=C(O)c1cccc(Nc2nc(N3CCOCC3)nc(N3CCOCC3)n2)c1`, the manual score was -1 (active).

Consider `O=C(Nc1ccc2oc(-c3ccncc3)nc2c1)c1c(F)c(F)c(F)c(F)c1F`, for which the manual score was 0 (inactive).

Regarding `O=C(/C=C/c1ccccc1)NC(NC(=S)Nc1cccc(Cl)c1)C(Cl)(Cl)Cl` (stereo not given), the manual score is 0 (inactive).

On to `O=C1NC(=S)/C(=C\c2ccc(-c3ccccc3Cl)o2)S1`, for which the manual score is 3 (inactive).

`O=C(NC(Nc1nc2ccc([N+](=O)[O-])cc2s1)(C(F)(F)F)C(F)(F)F)c1ccccc1Cl`: the manual score was 1 (active).

For the molecule `Cc1sc2ncnc(N(C)Cc3cccs3)c2c1C`, the manual score is -1 (active).

As for `O=C(Nc1ccc(-c2nc3ccccc3o2)cc1)c1cc(-n2cnnc2)ccc1Cl`, the manual score is 0 (inactive).

For the molecule `COc1ccccc1N1CCN(Cc2cc(Br)c(O)c3ncccc23)CC1`, the manual score is 1 (active).

For `O=C(Cn1c(=O)[nH]c2ccsc2c1=O)NC1CCCCCC1`, the manual score is 0 (inactive).

For `O=C(Nc1cccc(S(=O)(=O)c2cccc(NC(=O)C3CC3)c2)c1)C1CC1`, the manual score was 0.5 (inactive).

Turning to `Cc1ccc(Nc2n[nH]c(C)c2[N+](=O)[O-])cc1C`, the manual score is 0 (inactive).

For `CC1(C)Cc2ccccc2C(/C(=N\Nc2cccc(Cl)c2)C(N)=O)=N1`, the manual score was 0 (inactive).

Take `Cc1oc(-c2ccccc2)nc1CS(=O)CC(=O)O` (stereo not given): the manual score was 1 (active).

For the molecule `CCn1c(-c2ccc(-c3ccccc3)cc2)c[nH]c1=S`, the manual score was 0 (inactive).

Turning to `S=C(NCc1ccc(Cl)cc1Cl)Nc1ccccc1`, the manual score was 0 (inactive).

For the molecule `CCOC(=O)CC1=C(C(=O)OCC)C(c2cccs2)C(C#N)=C(N)O1` (stereo not given), the manual score was -0.5 (inactive).

With `COc1ccc(OC)c(-c2c3cc(O)c(=O)cc-3oc3cc(O)c(O)cc23)c1`, the manual score was 0 (inactive).

As to `COc1ccc(NC(=O)C(=O)NNC(=O)c2cccs2)cc1`, the manual score was 1 (active).

Regarding `COc1ccccc1N(C)S(=O)(=O)c1ccc(C(=O)N(CC(N)=O)C(C)C)cc1`, the manual score is 0 (inactive).

As for `COc1ccc2cc(Br)ccc2c1CC(=O)NC1CC(C)(C)NC(C)(C)C1`, the manual score is 0 (inactive).

As to `CC(C)(C)c1ccc(C(=O)NC(=S)Nc2nc3c(s2)CCCC3)cc1`, the manual score is 1 (active).

`COc1ccc2nc(N3C(=O)/C(=C/c4ccccc4)NC3=S)sc2c1`: the manual score is 1 (active).

As to `C=CCn1c(=S)[nH]c2ccccc2c1=O`, the manual score was 1 (active).

Turning to `CC1CCCC(NC(=S)NC(=O)c2cncc(Br)c2)C1C` (stereo not given), the manual score is 1 (active).

Consider `Cc1cccc(OCCn2c(=S)[nH]c3ccccc32)c1`, for which the manual score was 0 (inactive).

Regarding `Cc1cc(NC(=O)COc2ccc(Cl)cc2Cl)n(-c2ccccc2)n1`, the manual score is 0 (inactive).

Consider `CCOC(=S)NC(=O)c1sc2ccccc2c1Cl`, for which the manual score was 1 (active).

Consider `COc1ccc(/C(C)=N/NC(=S)NCc2ccco2)cc1`, for which the manual score was 1 (active).

`CCc1nc2cc(Cl)c(Cl)cc2[nH]1`: the manual score was 0 (inactive).

For `O=C(C1CCN(c2ncnc3c2sc2cccc(F)c23)CC1)N1CCOCC1`, the manual score is -0.5 (inactive).

For the molecule `CC(c1ccccc1)n1c(SCC(=O)N2CC(=O)Nc3ccccc32)nc2ccccc2c1=O` (stereo not given), the manual score is 0 (inactive).

Consider `O=C(NCCSCc1ccco1)Nc1cccc(Cl)c1`, for which the manual score was 0 (inactive).

Turning to `O=C1c2cccc3c(O)ccc(c23)C(=O)N1Cc1ccccc1`, the manual score was 3 (inactive).

Consider `O=C(NC(=S)Nc1ccc(Oc2ccc(Cl)cc2)cc1)c1ccccc1`, for which the manual score is 0 (inactive).

Regarding `COc1cccc(N(CC(=O)Nc2cccc(C(C)=O)c2)S(C)(=O)=O)c1`, the manual score was 0 (inactive).

For the molecule `CCCCN1C(=O)c2ccccc2C1C(=O)NC1CCCC1` (stereo not given), the manual score is 0 (inactive).

Regarding `S=C(Nc1cccc(Cl)c1)Nc1ccccc1Oc1ccccc1`, the manual score is 0 (inactive).

Turning to `CC(C)(C)c1ccc(OCCON2C(=O)CCC2=O)c(Cl)c1`, the manual score was 0 (inactive).

As for `O=C(Cn1nc(Cc2ccncc2)c2ccccc2c1=O)N1CCN(C(=O)c2ccco2)CC1`, the manual score was 0 (inactive).

Regarding `CCCCn1c(SCC(=O)/C(C#N)=C(\C)N)nc2ccccc2c1=O`, the manual score is 1 (active).

With `c1ccc(-c2nnc3n2NC(c2ccc4c(c2)OCO4)S3)cc1` (stereo not given), the manual score is 1 (active).

For `Cc1cnc(NC(=O)COc2ccccc2Cl)s1`, the manual score is 0 (inactive).

With `CC(C)CNC(=S)NC(=O)c1ccccc1Cl`, the manual score was 1 (active).

As for `CC(Oc1ccc2ccccc2c1)C(=O)NNC(=S)NC(=O)c1ccco1` (stereo not given), the manual score is 1 (active).

For `Cc1ccccc1-c1nc(CS(=O)(=O)CC(=O)NCCCN2CCCC2)c(C)o1`, the manual score is 0 (inactive).

As to `CCN(CC)C(=S)NC(=O)c1ccc(Cl)cc1Cl`, the manual score was 1 (active).

On to `Cc1cc2cc3c(cc2nc1SCC(=O)N1CCN(C(=O)c2ccco2)CC1)OCO3`, for which the manual score is -1 (active).

Consider `CCOc1ccc(NC(=O)Cn2nnc(-c3ccccc3F)n2)cc1`, for which the manual score was 0 (inactive).

`COc1ccc(-c2nn(-c3ccccc3)cc2/C=N/n2cnnc2)cc1OC`: the manual score was 0 (inactive).

Turning to `Cc1ccccc1NC(=S)NC(=O)c1cncc(Br)c1`, the manual score is 1 (active).

In the case of `Cc1cccc(NC(=S)NC(=O)c2cccs2)n1`, the manual score is 1 (active).

`CCOC(=O)C1=C(NC(=S)NC(=O)c2ccccc2)c2ccccc2CC1C(C)C` (stereo not given): the manual score is 0 (inactive).

For the molecule `N#CCCN(Cc1ccccc1)C(=S)NC(=O)c1ccccc1`, the manual score was 1 (active).

Turning to `O=C(NCCN1CCN(C(=O)Nc2ccccc2)CC1)Nc1ccccc1`, the manual score was 0 (inactive).

For the molecule `COc1ccc(C2C(C(N)=O)=C(C)Nc3nc(-c4cccc(Cl)c4)nn32)cc1OC` (stereo not given), the manual score is 0 (inactive).

As for `CCOC(=O)c1cccc(NC(=O)CSc2nnc(C3CCCCC3)n2C)c1`, the manual score was -1 (active).

With `CCOc1ccc(Br)cc1/C(C)=N\NC1=NCCN1`, the manual score is 0 (inactive).

The values are drawn from PubChem BioAssay AID623868 (Vanderbilt High Throughput Screening Facility, 2012).
